Laboratory results: the supplement of paper PMC10849652
Targets with a hit are over-represented here; the source holds about 7,900 in all. About 0.6% of all pairs of compound and target were hits.

How the values were obtained:
Assay in all cases: log2 fold change, soluble protein after heating vs DMSO (PISA); higher = thermal stabilisation; K562 cells, 10 uM, 30 min; active = over 0.2 and 3.5 SD of the protein, either way, in both replicates (recomputed)
[1] = compound: CS(=O)(=O)c1ccc(-c2cnc(N)c(C(=O)Nc3ccccc3)n2)cc1
How it was run: (§1)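 For each measurement, 10 μM compound was applied for 30 min to K562 cells at 2×10^6 cells/mL. Aliquots were heated for 3 min across 48°C-58°C, pooled, and extracted in PBS with 0.5% NP-40 at 4°C; the supernatant after 21,000xg for 90 min was soluble protein. This was quantified by TMTpro 16plex LC-MS/MS with channel sums equalised, and thermal stability was reported relative to control samples from duplicates, on a log2 fold-change scale.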

[2] = compound: C[C@H](C1=CC=C(C=C1)C(=O)NC2=C3C=CNC3=NC=C2)N
How it was run: as §1

tozasertib = compound: Cc1cc(Nc2cc(N3CCN(C)CC3)nc(Sc3ccc(NC(=O)C4CC4)cc3)n2)n[nH]1 [tozasertib]
How it was run: as §1

ispinesib = compound: Cc1ccc(C(=O)N(CCCN)[C@@H](c2nc3cc(Cl)ccc3c(=O)n2Cc2ccccc2)C(C)C)cc1 [ispinesib]
How it was run: as §1

bafetinib = compound: Cc1ccc(NC(=O)c2ccc(CN3CC[C@H](N(C)C)C3)c(C(F)(F)F)c2)cc1Nc1nccc(-c2cncnc2)n1 [bafetinib]
How it was run: as §1

nilotinib = compound: Cc1cn(-c2cc(NC(=O)c3ccc(C)c(Nc4nccc(-c5cccnc5)n4)c3)cc(C(F)(F)F)c2)cn1 [nilotinib]
How it was run: as §1

[3] = compound: Cc1nc(Nc2n[nH]c3c2CN(C(=O)N[C@H](CN(C)C)c2ccccc2)C3(C)C)c2sccc2n1
How it was run: as §1

[4] = compound: Cc1ncc(-c2ccnc(Nc3ccc(S(C)(=O)=O)cc3)n2)n1C(C)C
How it was run: as §1

[5] = compound: Cn1cc(-c2ccc3c(c2)CCN3C(=O)Cc2cccc(C(F)(F)F)c2)c2c(N)ncnc21
How it was run: as §1

[6] = compound: Cn1cc(-c2ccc3nnc(C(F)(F)c4ccc5ncccc5c4)n3n2)cn1
How it was run: as §1

mubritinib = compound: FC(F)(F)c1ccc(/C=C/c2nc(COc3ccc(CCCCn4ccnn4)cc3)co2)cc1 [mubritinib]
How it was run: as §1

crizotinib = compound: C[C@@H](Oc1cc(-c2cnn(C3CCNCC3)c2)cnc1N)c1c(Cl)ccc(F)c1Cl [crizotinib]
How it was run: as §1

duvelisib = compound: C[C@H](Nc1ncnc2nc[nH]c12)c1cc2cccc(Cl)c2c(=O)n1-c1ccccc1 [duvelisib]
How it was run: as §1

[7] = compound: Cc1cc(SCc2sc(-c3ccc(C(F)(F)F)cc3)nc2C)ccc1OCC(=O)O
How it was run: as §1

doramapimod = compound: Cc1ccc(-n2nc(C(C)(C)C)cc2NC(=O)Nc2ccc(OCCN3CCOCC3)c3ccccc23)cc1 [doramapimod]
How it was run: as §1

dasatinib = compound: Cc1nc(Nc2ncc(C(=O)Nc3c(C)cccc3Cl)s2)cc(N2CCN(CCO)CC2)n1 [dasatinib]
How it was run: as §1

[8] = compound: C[C@@H]1COCCN1C2=NC(=NC(=C2)C3(CC3)S(=O)(=O)C)C4=C5C=CNC5=CC=C4
How it was run: as §1

gandotinib = compound: Cc1cc(Nc2cc(CN3CCOCC3)c3nc(C)c(Cc4ccc(Cl)cc4F)n3n2)n[nH]1 [gandotinib]
How it was run: as §1

[9] = compound: Cc1cccc(CC(=O)N2CCc3c2ccc(-c2cn(C)c4ncnc(N)c24)c3F)n1
How it was run: as §1

tipifarnib = compound: Cn1cncc1[C@@](N)(c1ccc(Cl)cc1)c1ccc2c(c1)c(-c1cccc(Cl)c1)cc(=O)n2C [tipifarnib]
How it was run: as §1

Measured: log2 fold change

IKZF1 isoform 2 (UniProt Q13422)
Chain of UniProt Q13422 (Q13422 whole entry, looked up): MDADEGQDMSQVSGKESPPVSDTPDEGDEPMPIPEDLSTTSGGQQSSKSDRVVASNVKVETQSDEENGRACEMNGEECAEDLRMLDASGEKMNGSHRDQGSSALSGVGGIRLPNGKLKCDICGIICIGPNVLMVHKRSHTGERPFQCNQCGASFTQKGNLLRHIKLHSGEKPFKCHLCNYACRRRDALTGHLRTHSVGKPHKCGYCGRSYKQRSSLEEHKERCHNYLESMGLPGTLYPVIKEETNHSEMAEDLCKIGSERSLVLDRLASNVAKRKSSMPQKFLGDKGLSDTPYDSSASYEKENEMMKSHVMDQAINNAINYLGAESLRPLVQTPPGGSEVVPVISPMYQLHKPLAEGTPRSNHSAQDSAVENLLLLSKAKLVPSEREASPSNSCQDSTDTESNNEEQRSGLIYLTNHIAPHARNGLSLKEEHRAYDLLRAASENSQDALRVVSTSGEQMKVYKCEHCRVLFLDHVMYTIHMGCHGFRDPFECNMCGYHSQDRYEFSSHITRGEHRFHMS
inactive: [1] 0.081 | [2] 0.059 | tozasertib 0.055 | ispinesib -0.034 | bafetinib -0.217 | nilotinib 0.101 | [3] -0.018 | [4] 0.043 | [5] -0.026 | [6] 0.015 | mubritinib -0.024

KIF1B isoform 3 (UniProt O60333)
inactive: mubritinib 0.168

MAP2K5 (UniProt Q13163)
Chain of UniProt Q13163 (Q13163 whole entry, looked up): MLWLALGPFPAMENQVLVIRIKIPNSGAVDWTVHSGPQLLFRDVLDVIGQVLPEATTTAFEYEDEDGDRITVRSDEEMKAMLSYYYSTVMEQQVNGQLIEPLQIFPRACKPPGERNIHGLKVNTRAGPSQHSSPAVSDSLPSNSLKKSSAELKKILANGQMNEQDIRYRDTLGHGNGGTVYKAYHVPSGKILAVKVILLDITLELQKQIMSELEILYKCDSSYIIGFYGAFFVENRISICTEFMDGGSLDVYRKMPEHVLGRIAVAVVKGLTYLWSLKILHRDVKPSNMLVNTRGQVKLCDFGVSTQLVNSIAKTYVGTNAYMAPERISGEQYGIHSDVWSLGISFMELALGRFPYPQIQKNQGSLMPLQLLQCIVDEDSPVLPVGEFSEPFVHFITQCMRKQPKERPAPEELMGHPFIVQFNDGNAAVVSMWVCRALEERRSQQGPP
inactive: crizotinib -0.012 | [2] 0.072 | duvelisib -0.049 | [7] -0.171 | doramapimod 0.053 | ispinesib 0.123 | dasatinib 0.063 | [5] 0.06 | [6] 0

MAP4K5 (UniProt Q9Y4K4)
inactive: [1] 0.019 | [8] 0.072 | [2] 0.24 | gandotinib -0.067 | tozasertib -0.088 | doramapimod -0.064 | ispinesib -0.045 | bafetinib -0.064 | [9] -0.001 | nilotinib 0.136 | [3] -0.093 | [4] -0.116 | [5] -0.125 | [6] 0.019 | tipifarnib -0.146 | mubritinib 0.022

MCOLN3 (UniProt Q8TDD5)
Chain of UniProt Q8TDD5 (Q8TDD5 whole entry, looked up): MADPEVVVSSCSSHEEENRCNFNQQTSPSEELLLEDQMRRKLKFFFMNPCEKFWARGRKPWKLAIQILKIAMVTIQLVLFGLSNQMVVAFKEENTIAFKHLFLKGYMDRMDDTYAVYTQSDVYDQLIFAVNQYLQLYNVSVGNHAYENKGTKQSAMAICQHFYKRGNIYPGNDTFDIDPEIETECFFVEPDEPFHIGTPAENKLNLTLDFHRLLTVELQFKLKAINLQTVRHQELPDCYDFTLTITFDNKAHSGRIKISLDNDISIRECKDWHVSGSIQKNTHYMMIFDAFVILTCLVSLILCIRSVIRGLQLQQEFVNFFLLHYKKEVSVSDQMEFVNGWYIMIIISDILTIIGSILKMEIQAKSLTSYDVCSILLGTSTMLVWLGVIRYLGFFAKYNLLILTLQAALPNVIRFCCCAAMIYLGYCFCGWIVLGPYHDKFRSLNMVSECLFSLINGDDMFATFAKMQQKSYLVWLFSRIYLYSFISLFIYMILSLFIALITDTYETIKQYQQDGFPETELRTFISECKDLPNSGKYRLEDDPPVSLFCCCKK
inactive: gandotinib 0.022 | tozasertib -0.112 | ispinesib -0.255 | bafetinib -0.03 | [9] -0.183 | nilotinib -0.289 | [3] -0.113 | [4] 0.041 | [6] 0.079 | tipifarnib 0.072 | mubritinib 0.05

LOX (UniProt P28300)
Chain of UniProt P28300 (P28300 whole entry, looked up): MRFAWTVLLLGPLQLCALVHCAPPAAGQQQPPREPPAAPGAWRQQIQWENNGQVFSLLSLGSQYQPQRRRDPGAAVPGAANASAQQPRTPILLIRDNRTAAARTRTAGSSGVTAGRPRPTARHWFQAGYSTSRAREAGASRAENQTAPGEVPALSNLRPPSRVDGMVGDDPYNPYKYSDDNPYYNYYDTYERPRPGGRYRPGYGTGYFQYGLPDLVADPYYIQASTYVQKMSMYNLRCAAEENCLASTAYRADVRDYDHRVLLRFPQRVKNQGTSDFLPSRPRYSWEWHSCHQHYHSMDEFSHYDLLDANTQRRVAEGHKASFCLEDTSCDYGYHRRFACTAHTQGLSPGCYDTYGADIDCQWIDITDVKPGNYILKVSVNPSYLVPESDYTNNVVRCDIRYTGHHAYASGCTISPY
inactive: nilotinib -0.183 | [3] 0.175 | [4] 0.12 | mubritinib -0.017
active: bafetinib -0.734

KXD1 (UniProt Q9BQD3)
Chain of UniProt Q9BQD3 (Q9BQD3 whole entry, looked up): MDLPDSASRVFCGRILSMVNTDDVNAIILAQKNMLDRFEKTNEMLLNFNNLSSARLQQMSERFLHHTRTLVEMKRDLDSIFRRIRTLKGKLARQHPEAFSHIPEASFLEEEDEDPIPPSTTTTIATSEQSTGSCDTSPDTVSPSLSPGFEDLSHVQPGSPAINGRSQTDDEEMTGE
inactive: [8] 0.118 | [2] -0.009 | duvelisib 0.067 | gandotinib -0.156 | tozasertib -0.046 | [7] 0.012 | ispinesib -0.078 | bafetinib -0.131 | [9] 0.045 | dasatinib -0.082 | [5] 0.019 | [6] 0.085 | tipifarnib 0.024 | mubritinib 0.052

MBLAC1 (UniProt A4D2B0)
Chain of UniProt A4D2B0 (A4D2B0 whole entry, looked up): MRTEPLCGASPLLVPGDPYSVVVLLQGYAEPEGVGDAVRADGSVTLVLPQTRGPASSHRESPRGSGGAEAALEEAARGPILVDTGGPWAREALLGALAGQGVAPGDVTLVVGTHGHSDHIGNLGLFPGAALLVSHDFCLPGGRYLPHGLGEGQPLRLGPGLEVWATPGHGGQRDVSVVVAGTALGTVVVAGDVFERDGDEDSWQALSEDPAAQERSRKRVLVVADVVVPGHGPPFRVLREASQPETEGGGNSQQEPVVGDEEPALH
inactive: crizotinib 0.038 | [2] -0.007 | duvelisib 0.019 | gandotinib -0.056 | [7] -0.017 | doramapimod 0.169 | ispinesib -0.142 | bafetinib -0.017 | [9] 0.065 | dasatinib -0.129 | [5] 0.086 | [6] -0.125 | tipifarnib 0.094 | mubritinib -0.045

LAPTM4B (UniProt Q86VI4)
inactive: [1] 0.012 | gandotinib 0 | bafetinib 0.024 | [9] -0.137 | mubritinib 0.017

KIF21A (UniProt H0YI78)
inactive: ispinesib -0.041 | [6] 0.134

MAPK11 (UniProt Q15759)
inactive: crizotinib -0.115 | gandotinib -0.083 | tozasertib 0.268 | ispinesib -0.334 | [9] -0.116 | [6] -0.024

LIN52 (UniProt Q52LA3)
Chain of UniProt Q52LA3 (Q52LA3 whole entry, looked up): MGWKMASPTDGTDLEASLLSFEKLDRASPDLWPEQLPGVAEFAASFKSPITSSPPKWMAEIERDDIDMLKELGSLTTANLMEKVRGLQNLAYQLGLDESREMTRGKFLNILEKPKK
inactive: duvelisib -0.087 | [7] -0.059 | dasatinib -0.049 | mubritinib -0.117

LAMP2 isoform 2 (UniProt P13473)
active: crizotinib -0.424 | duvelisib 0.344
inactive: [8] 0.119 | [2] -0.051 | gandotinib 0.066 | tozasertib -0.071 | [7] 0.011 | doramapimod 0.002 | bafetinib -0.014 | [9] -0.014 | nilotinib 0.018 | [3] -0.009 | dasatinib -0.047 | [4] 0 | [5] 0.005 | tipifarnib 0.126 | mubritinib 0.003

LRRFIP1 isoform 4 (UniProt Q32MZ4)
Chain of UniProt Q32MZ4 (Q32MZ4 whole entry, looked up): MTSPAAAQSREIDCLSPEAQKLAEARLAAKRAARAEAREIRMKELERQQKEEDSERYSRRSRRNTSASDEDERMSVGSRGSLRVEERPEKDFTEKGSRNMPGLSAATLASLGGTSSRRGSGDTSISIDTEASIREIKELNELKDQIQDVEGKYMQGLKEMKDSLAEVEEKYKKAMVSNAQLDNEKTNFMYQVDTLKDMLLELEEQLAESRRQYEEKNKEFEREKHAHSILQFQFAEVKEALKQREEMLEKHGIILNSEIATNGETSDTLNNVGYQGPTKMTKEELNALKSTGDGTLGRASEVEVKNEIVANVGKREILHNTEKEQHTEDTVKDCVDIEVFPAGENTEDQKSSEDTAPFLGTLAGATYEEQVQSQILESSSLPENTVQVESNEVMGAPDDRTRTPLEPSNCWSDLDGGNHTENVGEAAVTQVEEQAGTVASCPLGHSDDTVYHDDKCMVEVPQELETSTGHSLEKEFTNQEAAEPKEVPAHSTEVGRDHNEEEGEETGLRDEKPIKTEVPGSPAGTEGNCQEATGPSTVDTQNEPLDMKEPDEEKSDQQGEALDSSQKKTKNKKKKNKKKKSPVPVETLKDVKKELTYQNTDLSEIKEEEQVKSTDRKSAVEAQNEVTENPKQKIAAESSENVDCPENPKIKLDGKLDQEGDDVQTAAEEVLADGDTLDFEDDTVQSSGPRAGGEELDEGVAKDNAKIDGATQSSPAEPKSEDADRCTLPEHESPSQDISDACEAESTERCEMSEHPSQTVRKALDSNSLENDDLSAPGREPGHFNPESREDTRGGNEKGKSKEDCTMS
inactive: crizotinib 0.012 | [8] 0.175 | [2] 0.59 | duvelisib 0.025 | gandotinib 0.548 | [7] -0.025 | doramapimod -0.016 | [9] -0.046 | dasatinib -0.095 | [5] -0.226

ING5 (UniProt Q8WYH8)
Chain of UniProt Q8WYH8 (Q8WYH8 whole entry, looked up): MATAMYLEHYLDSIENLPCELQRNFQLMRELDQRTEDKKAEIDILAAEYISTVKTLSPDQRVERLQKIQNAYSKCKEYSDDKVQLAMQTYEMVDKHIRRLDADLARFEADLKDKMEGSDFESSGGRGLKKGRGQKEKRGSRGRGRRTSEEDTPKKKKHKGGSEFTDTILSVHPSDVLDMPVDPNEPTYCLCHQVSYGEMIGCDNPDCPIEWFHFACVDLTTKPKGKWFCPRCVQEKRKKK
inactive: crizotinib -0.36 | [2] -0.018 | tozasertib -0.079 | doramapimod -0.019 | [5] 0.164 | tipifarnib 0.045 | mubritinib 0.206

IPP (UniProt Q9Y573)
inactive: bafetinib -0.225

KIF13A isoform 4 (UniProt Q9H1H9)
inactive: [1] -0.363 | [2] -0.019 | [5] 0.069

MFAP3 (UniProt P55082)
inactive: [1] -0.012 | [8] 0.045 | duvelisib 0.083 | tozasertib 0.009 | [7] 0.003 | bafetinib -0.385 | dasatinib -0.083

MAP4K2 (UniProt Q12851)
Chain of UniProt Q12851 (Q12851 whole entry, looked up): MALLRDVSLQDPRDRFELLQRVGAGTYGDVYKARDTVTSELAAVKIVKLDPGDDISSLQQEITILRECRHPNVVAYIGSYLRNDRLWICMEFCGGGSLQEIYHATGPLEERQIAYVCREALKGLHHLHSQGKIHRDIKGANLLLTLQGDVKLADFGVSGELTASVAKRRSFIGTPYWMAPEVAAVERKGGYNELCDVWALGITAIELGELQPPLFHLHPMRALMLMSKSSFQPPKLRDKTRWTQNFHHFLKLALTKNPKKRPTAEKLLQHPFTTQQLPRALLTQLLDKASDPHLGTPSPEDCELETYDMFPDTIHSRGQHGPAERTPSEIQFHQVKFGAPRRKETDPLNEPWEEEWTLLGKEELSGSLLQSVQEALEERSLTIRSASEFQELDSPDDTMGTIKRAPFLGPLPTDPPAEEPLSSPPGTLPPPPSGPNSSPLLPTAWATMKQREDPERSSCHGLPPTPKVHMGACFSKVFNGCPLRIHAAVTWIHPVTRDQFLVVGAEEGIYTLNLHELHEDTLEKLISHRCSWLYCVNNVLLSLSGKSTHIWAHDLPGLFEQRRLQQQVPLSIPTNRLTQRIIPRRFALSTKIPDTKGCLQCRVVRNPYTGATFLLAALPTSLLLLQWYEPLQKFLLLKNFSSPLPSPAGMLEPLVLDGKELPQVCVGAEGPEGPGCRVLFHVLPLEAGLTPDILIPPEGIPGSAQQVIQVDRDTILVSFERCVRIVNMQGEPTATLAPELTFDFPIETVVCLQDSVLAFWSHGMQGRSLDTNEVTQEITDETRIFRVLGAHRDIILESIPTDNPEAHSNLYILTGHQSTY
inactive: [1] -0.032 | [2] -0.129 | tozasertib 0.158 | doramapimod -0.091 | bafetinib -0.116 | nilotinib -0.187 | [3] 0.024 | [4] -0.13 | [5] -0.135 | tipifarnib -0.048

KIZ (UniProt Q2M2Z5)
inactive: crizotinib -0.032 | [2] -0.115 | gandotinib 0.063 | doramapimod 0.071 | ispinesib -0.047 | [9] 0.268 | [5] -0.446 | [6] 0.196 | tipifarnib 0.217

MFSD1 isoform 6 (UniProt Q9H3U5)
active: ispinesib -0.367
inactive: [1] 0.035 | [8] 0.076 | [2] -0.03 | gandotinib -0.077 | tozasertib 0.041 | bafetinib -0.123 | [9] 0.066 | nilotinib -0.017 | [3] 0.046 | [4] -0.016 | [5] -0.034 | [6] 0.033 | tipifarnib 0.05 | mubritinib 0.005

LSR isoform 3 (UniProt Q86X29)
inactive: [1] 0.052 | [2] -0.138 | duvelisib 0.179 | tozasertib -0.324 | [7] -0.118 | dasatinib -0.074 | [5] 0.026 | tipifarnib 0.101 | mubritinib 0.435

IKZF1 (UniProt R9R4D9)
inactive: crizotinib 0.028 | [2] -0.078 | duvelisib 0.042 | gandotinib 0.244 | tozasertib -0.066 | [7] -0.12 | doramapimod 0.235 | [9] -0.164 | dasatinib -0.17 | [5] -0.044 | tipifarnib -0.119

MFSD12 isoform 3 (UniProt Q6NUT3)
Chain of UniProt Q6NUT3 (Q6NUT3 whole entry, looked up): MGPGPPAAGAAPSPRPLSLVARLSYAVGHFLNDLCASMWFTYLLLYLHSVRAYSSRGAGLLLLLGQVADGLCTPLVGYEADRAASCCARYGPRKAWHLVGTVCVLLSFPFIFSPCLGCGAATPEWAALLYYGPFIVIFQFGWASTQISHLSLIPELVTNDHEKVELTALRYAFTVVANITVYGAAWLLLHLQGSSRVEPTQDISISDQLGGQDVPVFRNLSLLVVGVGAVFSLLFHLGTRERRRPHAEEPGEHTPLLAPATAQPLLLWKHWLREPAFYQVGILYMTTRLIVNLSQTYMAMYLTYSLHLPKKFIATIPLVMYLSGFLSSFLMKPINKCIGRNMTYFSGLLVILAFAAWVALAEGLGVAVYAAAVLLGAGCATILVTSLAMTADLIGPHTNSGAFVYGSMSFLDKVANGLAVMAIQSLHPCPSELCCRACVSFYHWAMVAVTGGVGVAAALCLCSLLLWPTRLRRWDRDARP
inactive: [1] 0.17 | [2] -0.213 | duvelisib 0.109 | gandotinib -0.122 | tozasertib 0.063 | [7] 0.065 | [9] 0.047 | dasatinib -0.093 | [5] -0.124
